# tim23-1 inh: growth inhibitors of tim23-1 mutant yeast, primary screen, luminescence, uHTS. 330,000 compounds, 1.3% hits. inhibition, % at 20 µM. AID 463212, 2010. S. cerevisiae tim23-1 growth, BacTiter-Glo luminescence, 24 h;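 active = growth inhibition of the mutant yeast at or above 50%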;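 also: temperature-sensitive mutant grown at 25 °C; plate controls were DMSO-treated mutant yeast for no effect and medium wells lacking yeast for full effect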
# ATG4B inhibitor: ATG4B protease inhibitors, primary screen, biochemical, fluorescence, uHTS | Cysteine protease ATG4B (Homo sapiens), Q9Y4P1 | ATG4B cleavage of LC3-PLA2, NBD-HPC fluorescence, 1 h | inhibition, % at 8.33 µM | 340,000 compounds, 0.51% hits; in the data active = inhibition above about 40%
# Target sequence (Q9Y4P1 whole entry, looked up): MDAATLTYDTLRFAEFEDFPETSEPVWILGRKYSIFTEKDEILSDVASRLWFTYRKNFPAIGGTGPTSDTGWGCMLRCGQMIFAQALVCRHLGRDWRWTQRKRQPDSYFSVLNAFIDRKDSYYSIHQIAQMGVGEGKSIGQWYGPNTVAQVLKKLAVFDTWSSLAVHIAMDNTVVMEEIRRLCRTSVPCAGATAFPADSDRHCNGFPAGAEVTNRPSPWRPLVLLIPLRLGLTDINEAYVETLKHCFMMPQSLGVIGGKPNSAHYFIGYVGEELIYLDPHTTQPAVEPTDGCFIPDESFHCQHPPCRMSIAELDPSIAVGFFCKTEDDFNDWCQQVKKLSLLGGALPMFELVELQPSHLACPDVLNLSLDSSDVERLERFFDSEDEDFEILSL
# tim10-1 inh: growth inhibitors of tim10-1 mutant yeast, primary screen, luminescence, uHTS | inhibition, % at 20 µM | AID 463190, 2010 | 330,000 compounds, 2.2% hits | S. cerevisiae tim10-1 ts strain growth, BacTiter-Glo, 24 h;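 active = inhibition of at least 40%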;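 also: mutant grown at 25 °C; 0% = DMSO wells with yeast and 100% = wells holding no yeast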
# PfHsp90 yeast 2: growth inhibition of PfHsp90-expressing yeast, primary screen, antimalarial PfHsp90 inhibitor project, S. cerevisiae, BacTiter-Glo luminescence, single point, set 2 | BacTiter-Glo ATP, 48 h; yeast lacking PDR1 and PDR3 efflux regulators | inhibition, % at 9.4 µM | 310,000 compounds, 0.32% hits;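 active = every replicate shows inhibition above about 80%, whatever the replicate mean, limit read from the data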;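 also: 0% = DMSO neutral controls and 100% = 20 µM radicicol positive controls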
# TIM10 inh: growth inhibitors of isogenic TIM10 control yeast, primary screen, counter-screen for tim10-1 yeast inhibitor project, luminescence, uHTS. AID 463195, 2010. 330,000 compounds, 1.4% hits. S. cerevisiae TIM10 strain growth, BacTiter-Glo luminescence, 24 h. inhibition, % at 10 µM;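 active = inhibition of 40% or more at the single tested concentration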;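 also: wild-type TIM10 isogenic control strain grown at permissive 25 °C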
# SKKanGAS inh: S. pyogenes SKKanGAS growth inhibitors in kanamycin, primary screen, streptokinase expression inhibitor project, SKKanGAS strain, BacTiter-Glo luminescence; 6 h; 300,000 compounds, 1.3% hits; AID 1662, 2009; inhibition, % at 7.5 µM;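 active = mean replicate score, as percent of positive control median, at least 50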;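 also: strain carries kanamycin resistance gene driven by streptokinase promoter and grows in 40 µg/ml kanamycin; loss of luminescence reflects streptokinase promoter inhibition or plain growth inhibition; 0% = median of DMSO wells and 100% = positive control at its reference dose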
# tim10-1 conf: growth inhibitors of tim10-1 mutant yeast, confirmation, single concentration, luminescence, S. cerevisiae; shares compounds with tim10-1 inh; inhibition, % at 20 µM; 7,400 compounds, 56% hits; S. cerevisiae tim10-1 ts strain growth, BacTiter-Glo, 24 h; AID 463213, 2010;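 active = inhibition of yeast growth at or above a set limit in either of two repeat tests at 20 µM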;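 also: tim10-1 mutant grown at permissive 25 °C to find synthetic lethal compounds; 0% = DMSO yeast wells and 100% = medium wells without yeast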
# TIM10 conf: growth inhibitors of wild-type TIM10 yeast, confirmation, counter-screen for tim10-1 synthetic lethality project, single concentration, luminescence, S. cerevisiae; 4,600 compounds, 63% hits; inhibition, % at 10 µM; S. cerevisiae tim10 strain growth, BacTiter-Glo luminescence, 24 h; shares compounds with TIM10 inh;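 active = inhibition of yeast growth at or above a set limit in either of two replicates at 10 µM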;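 also: this counterscreen used the strain with wild-type TIM10; 0% = yeast with DMSO and 100% = medium wells lacking yeast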
# tim23-1 conf: tim23-1 mutant yeast growth inhibitors, confirmation, luminescence, single concentration; shares compounds with tim23-1 inh; S. cerevisiae tim23-1 growth, BacTiter-Glo luminescence, 24 h; inhibition, % at 20 µM; 4,400 compounds, 83% hits; AID 463218, 2010;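 active = inhibition above about 39% in either of two replicate wells at 20 µM, limit read from the data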;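 also: temperature-sensitive tim23-1 mutant grown at 25 °C; 0% = DMSO wells with yeast and 100% = medium wells without yeast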
# ATG4B confirm: ATG4B protease inhibitors, retest, confirmation, biochemical, fluorescence, single concentration; ATG4B protease fluorescent substrate cleavage assay; shares compounds with ATG4B inhibitor; 320 compounds, 92% hits; inhibition, % at 8.33 µM; in the data active = inhibition above about 39%
# PLA2 counter: PLA2 enzyme inhibition, counter-screen for ATG4B inhibitor project, biochemical, single concentration, uHTS hits; shares compounds with ATG4B inhibitor; purified PLA2, NBD-C6-HPC fluorescence, 45 min; inhibition, % at 8.33 µM; 1,600 compounds, 66% hits; in the data active = inhibition above about 50%
# Target sequence (P04054 whole entry, looked up): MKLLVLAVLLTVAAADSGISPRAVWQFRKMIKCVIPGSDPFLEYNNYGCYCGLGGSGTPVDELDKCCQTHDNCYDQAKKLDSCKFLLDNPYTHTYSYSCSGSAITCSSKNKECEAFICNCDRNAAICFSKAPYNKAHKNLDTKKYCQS
# Active calls of the source: *; x = no result given; + = active, no number. Sampled rows, rich in hits. Any-hit rate of the full collection: about 4.7%.
SMILES,tim23-1 inh,ATG4B inhibitor,tim10-1 inh,PfHsp90 yeast 2,TIM10 inh,SKKanGAS inh,tim23-1 conf,others
Cc1oc(-c2ccccc2)nc1CN1C(=O)C(C)N=C(c2ccccc2F)c2cc(Cl)ccc21 (centres undefined),52.3*,-7.1,39.0,7.8,19.8,10.4,57.0*,
Cc1cc(N=Nc2ccccc2C)ccc1N,63.5*,4.9,22.3,-4.7,22.4,3.2,-0.1,
O=C(N/N=C/c1c(O)n(CCc2ccc(F)cc2)c(=O)[nH]c1=O)c1ccccc1,-5.5,-8.1,18.1,x,13.3,44.2,x,
CN1C(=O)C(=Cc2c(OCc3cnc(Cl)s3)ccc3ccccc23)C(=O)N(C)C1=O,75.3*,8.8,21.9,-6.2,46.4*,-12.9,81.4*,TIM10 conf=52.9*
CCn1nc(/C=C/c2ccccc2)nc2c(=O)n(C)c(=O)nc1-2,93.0*,86.8*,92.6*,74.8,95.9*,5.1,91.3*,tim10-1 conf=94.6*;TIM10 conf=97.7*;ATG4B confirm=23.6;PLA2 counter=8.7
CCCn1c(C(=O)c2ccccc2)nc2ccccc21,22.9,16.6,19.8,x,15.6,2.9,x,
O=P(Nc1ccccc1Cl)(c1ccccc1)c1nc2c(s1)CCCC2 (centres undefined),35.5,-0.1,37.2,-6.6,41.2*,-1.0,x,TIM10 conf=21.3
N[C@@H](Cc1c[nH]c2ccccc12)c1nnc(SCc2ccc(Cl)cc2)o1,12.9,-13.5,39.2,x,41.4*,-11.5,x,TIM10 conf=39.6*
CCN(CC)c1ccc(N=Cc2c(O)n(-c3ccccc3)c(=O)[nH]c2=O)cc1,19.6,-3.8,26.8,-1.3,41.0*,3.5,x,TIM10 conf=18.9
O=[N+]([O-])c1ccc(NCCCN2CCOCC2)nc1,4.5,-4.9,-8.0,-2.5,6.1,6.8,x,
COc1ccc(Cn2c(O)c(/C=N/NC(=O)c3ccccc3O)c(=O)[nH]c2=O)cc1,-20.8,-9.0,21.4,-4.5,16.3,27.0,x,
Oc1cc(Cl)ccc1Oc1ccc(Cl)cc1Cl,48.4,-14.2,39.0,94.8*,45.4*,17.3,x,TIM10 conf=67.7*
CN(CC(=O)Nc1ccccc1-c1ccccc1)C1CCCCC1,12.4,73.2*,15.5,-10.7,1.4,1.8,x,PLA2 counter=78.9*
Fc1ccc(NC2=NCCS2)cc1Cl,1.3,-7.9,8.9,-14.2,-3.2,-4.5,x,
C[C@@H]1C[C@@H]([C@H](O)CC2CC(=O)NC(=O)C2)C(=O)[C@@H](C)C1,73.3*,8.3,37.6,+,67.7*,x,69.2*,TIM10 conf=64.2*
O=C1NC(=O)C(=Cc2ccc(N3CCOCC3)o2)C(=O)N1,8.9,-0.6,3.9,27.0,1.6,-20.2,x,
COCCn1c(-c2ccccc2)cc(C(=O)O)c1C,10.0,-10.7,3.6,2.2,10.6,-2.9,x,
COc1ccc(-n2c(/C=C/c3ccc4c(c3)OCO4)nc3ccccc3c2=O)cc1,50.3*,26.5,25.6,-12.7,17.4,9.7,44.7*,
Cc1ccc(Cn2cc(C=O)c(-c3ccc(C)cc3)n2)cc1,52.7*,63.2*,45.2*,9.2,27.0,0.6,65.4*,tim10-1 conf=34.5*;PLA2 counter=60.0*
NC(=O)c1ccc(C(=O)Nc2ccc([As](=O)(O)O)cc2)cc1,9.9,x,-11.9,x,6.1,-4.8,x,
CC[C@H](C)/C=C(C)/C=C/C1=CC2=C(Cl)C(=O)[C@](C)(OC(C)=O)C(=O)C2=CO1,34.3,55.1*,17.9,105.1*,20.9,x,x,PLA2 counter=71.0*
COC(=O)C1=C(c2ccc(F)cc2OCc2ccccc2)C[C@@H]2CC[C@H]1N2C(=O)NCCOc1ccccc1Cl,15.4,3.9,11.2,-1.8,7.6,x,x,
O=C(Nc1ccc2ccccc2c1)N1C[C@H]2C[C@@H](C1)c1cccc(=O)n1C2,4.8,-4.8,7.0,-14.7,-2.8,2.9,x,
CCCc1nc2ccccc2c(=O)n1-c1ccc(OC)cc1,0.2,-7.8,7.2,-13.9,5.6,-3.2,x,
O=C1N[C@@H](Cc2ccccc2)C(=O)N2[C@H]1C[C@H]1c3ccccc3N(OOSc3ccccc3)[C@H]12,24.9,-8.1,15.0,x,43.6*,4.5,x,TIM10 conf=17.5
SMILES,tim23-1 inh,ATG4B inhibitor,tim10-1 inh,PfHsp90 yeast 2,TIM10 inh,SKKanGAS inh,tim23-1 conf,others
CCCc1nc2ccccc2c(=O)n1-c1cccc(OC)c1,83.1*,-2.2,9.5,15.9,0.2,-6.9,21.1,
Cc1[nH]c2ccc(OC(F)(F)F)cc2c1CCNCc1ccc(Cl)cc1,65.6*,-6.7,27.8,6.4,35.3,16.9,16.5,
CN1C(=O)C(=Cc2ccccc2OS(=O)(=O)c2ccccc2)C(=O)N(C)C1=O,76.5*,6.7,24.8,3.6,35.2,19.3,73.0*,
CC(=O)Nc1ccc2c(c1)CC1(C(=O)N(C)C(=O)N(C)C1=O)C1CCCN21 (centres undefined),-7.1,-13.4,7.0,x,11.7,-2.8,x,
CC(=NCCCN1CCOCC1)c1c(O)n(-c2ccccc2C)c(=O)[nH]c1=O,2.4,-3.2,0.5,23.5,-21.8,-20.3,x,
COc1ccc(Cn2c(O)c(/C=N/NC(=O)c3ccccc3)c(=O)[nH]c2=O)cc1,1.4,5.7,7.4,4.7,9.3,3.2,x,
CCc1nc2ccc(Br)cc2c(=O)n1-c1ccccc1C(F)(F)F,28.4,-6.9,31.8,10.8,29.0,10.4,x,
COC(=O)C1=C(c2cccc(C#N)c2)C[C@@H]2CC[C@H]1N2C(=O)NCCNC(C)=O,-6.7,0.7,1.8,x,-5.9,x,x,
O=[N+]([O-])c1c(Cl)c(Cl)c(Cl)c(Cl)c1Cl,x,5.8,x,-4.7,x,x,x,
CCc1ccccc1NC(=O)CNC1CCCCC1,13.2,2.6,-6.6,7.0,-10.1,5.9,x,

# High-throughput results from PubChem.
